Compounds with a hit are over-represented: about 1.6% of the library has one in this group of screens.
KCNQ2 inh = rat KCNQ2 potassium channel inhibitors, primary screen, cell-based, CHO-K1, FluxOR thallium flux, B-score; Potassium voltage-gated channel subfamily KQT member 2 (Rattus norvegicus), O88943; 20 min; active compounds read low; B-score at 10 µM; 310,000 compounds, 1.1% hits;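 active means fluorescence ratio B-score at most minus 3 library SDs, with starting brightness B-score within 2 library SDs, cut at about -5.5 in these data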
KCNQ2 pot = potentiators of rat KCNQ2 potassium channel | Potassium voltage-gated channel subfamily KQT member 2 (Rattus norvegicus), O88943 | CHO-K1 KCNQ2, FluxOR thallium flux fluorescence; active compounds read high | B-score at 10 µM | 310,000 compounds, 0.54% hits;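 active means fluorescence ratio B-score at least 3 SD of library B-scores, with initial fluorescence B-score within 3 of them, cut at about 5.3 in these data; same plate scores as AID 2156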;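 further: B-score of peak minus minimum over baseline fluorescence ratio after K+ and Tl+ stimulus; positive B-score means potentiation of KCNQ2 with more thallium influx and brighter signal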
Kir21 confirm = mouse Kir2.1 channel blockers, retest, confirmation, cell-based, FluxOR thallium flux, duplicate; 2,300 compounds, 41% hits; Tl flux remaining, % of negative control (active compounds read low), % at 10 µM; Kir2.1-expressing cells, FluxOR thallium flux fluorescence; active compounds read low; shares compounds with KCNQ2 pot;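 active means Primary-screen hit whose thallium flux fell at least 3 control SD below untreated wells in both duplicates, with normal baseline fluorescence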
HEK293 ctr = alters thallium flux in parental HEK293 cells, Kir2.1 counter-screen; FluxOR signal as % of negative control (100 = no effect), % at 10 µM; AID 2105; 2,300 compounds, 19% hits; shares compounds with KCNQ2 pot; FluxOR thallium flux fluorescence; 0% = unstimulated blank wells;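 active means dye signal at least 3 control SD above or below untreated wells in both duplicates, raw fluorescence within 3, either direction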;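 further: percent is based on the flux ratio of peak minus minimum fluorescence over baseline F0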
CHO-K1 Tl ctr = nonspecific thallium flux increase in parental CHO-K1, confirmation, counter-screen for KCNQ2 potentiator project, cell-based, FluxOR thallium flux, duplicate; parental CHO-K1 cells, FluxOR thallium flux fluorescence; zero = vehicle mean+3SD, 100% = vehicle-minus-blank window; activity increase over 3SD of controls, % at 10 µM; AID 2282, 2010; 1,200 compounds, 43% hits; shares compounds with KCNQ2 pot;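 active means signal rise of at least 3 SD above the untreated control mean, in both duplicate wells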;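 further: counter screen of KCNQ2 potentiator hits so any rise reflects channel-independent effects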
KCNQ1 sel pot = human KCNQ1 channel potentiation off-target, confirmation, selectivity assay for KCNQ2 potentiator project, cell-based, CHO, FluxOR thallium flux; shares compounds with KCNQ2 pot; CHO KCNQ1 stable, FluxOR thallium flux fluorescence; beyond 3SD, as % of vehicle-control signal; activation over 3SD threshold, % at 10 µM; 1,200 compounds, 28% hits; AID 2283, 2010;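 active means fluorescence ratio rise of at least 3 SD of vehicle wells above their mean, in both replicate wells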
Target sequence (P51787 whole entry, looked up): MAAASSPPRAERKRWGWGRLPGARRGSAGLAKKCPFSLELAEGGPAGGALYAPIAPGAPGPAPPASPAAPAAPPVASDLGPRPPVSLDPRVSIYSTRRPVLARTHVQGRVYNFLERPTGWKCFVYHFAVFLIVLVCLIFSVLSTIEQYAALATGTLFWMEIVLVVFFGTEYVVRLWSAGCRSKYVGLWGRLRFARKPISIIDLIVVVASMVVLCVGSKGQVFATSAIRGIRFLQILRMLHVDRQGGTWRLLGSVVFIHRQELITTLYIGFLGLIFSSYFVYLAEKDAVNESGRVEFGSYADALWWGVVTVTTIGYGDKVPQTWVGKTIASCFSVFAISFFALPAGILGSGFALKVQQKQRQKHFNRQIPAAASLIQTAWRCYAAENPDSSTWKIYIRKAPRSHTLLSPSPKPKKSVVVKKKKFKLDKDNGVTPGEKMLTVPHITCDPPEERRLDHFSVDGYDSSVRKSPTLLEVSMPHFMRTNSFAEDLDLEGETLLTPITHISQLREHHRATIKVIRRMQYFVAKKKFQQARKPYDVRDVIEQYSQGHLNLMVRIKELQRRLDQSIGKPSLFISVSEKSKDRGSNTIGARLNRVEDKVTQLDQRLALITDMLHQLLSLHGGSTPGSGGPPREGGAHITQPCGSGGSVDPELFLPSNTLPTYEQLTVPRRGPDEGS
KCNQ2 pot confirm = rat KCNQ2 channel potentiators, confirmation, cell-based, CHO, FluxOR thallium flux, duplicate | shares compounds with KCNQ2 pot | potentiation, less the hit threshold, % at 10 µM | AID 2287, 2010 | CHO-KCNQ2 cells, FluxOR thallium flux fluorescence | 1,200 compounds, 68% hits;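 active means fluorescence ratio rising 3 SD or more over the vehicle control mean in both replicates, plus primary screen hit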;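 further: peak minus minimum thallium fluorescence divided by baseline after K/Tl stimulus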
Kir2-1 sel = mouse Kir2.1 channel activation off-target, confirmation, selectivity assay for KCNQ2 potentiator project, cell-based, HEK293, FluxOR thallium flux; activity over 3SD threshold, % at 10 µM; 1,200 compounds, 2% hits; shares compounds with KCNQ2 pot; HEK293 Kir2.1, FluxOR thallium flux fluorescence;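 active means fluorescence ratio rise of at least 3 SD above the vehicle-control mean, seen in both replicates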
KCNQ2 W236L MoA = potentiators of retigabine-insensitive KCNQ2 W236L, mechanism study for KCNQ2 potentiator project, cell-based, rat KCNQ2 W236L, CHO, automated patch clamp. shares compounds with KCNQ2 pot. 940 compounds, 10% hits. current increase over 3SD of negative controls (%), active compounds read high, % at 25 µM. automated patch clamp current;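 active means current increase at least 3 SD of the untreated controls above them in both duplicate recordings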
Of the large screens only hits and unclear results are named; the others gave an inactive call (follow-up assays come after a bar, where shown).

COc1ccccc1CN=C1Nc2ccccc2CS1	none (no result: KCNQ2 pot) | Kir21 confirm 58.5% | HEK293 ctr inactive
CCOC(=O)c1c(NC(=O)/C=C\C(=O)O)sc(C)c1-c1ccccc1	none
O=C(Nc1ccccc1C(F)(F)F)c1ncn[nH]1	none
CCOc1ccccc1OCC(=O)N/N=C(\C)Cc1ccc(OC)cc1	none
CC(NC(=O)C(C)(C)C)C(c1cccs1)N1CCOCC1 (stereo not given)	none
Cc1cc(NC(=O)COC(=O)[C@@H](NS(=O)(=O)c2ccc(Br)cc2)C(C)C)no1	none (no result: KCNQ2 pot)
Cc1oc(S(=O)(=O)N2CCOCC2)cc1C(=O)Nc1ccc(Cl)cc1	none
CCOC(=O)N1CCC(n2c(SCC(=O)N3CCCC3)nc3ccccc3c2=O)CC1	none (no result: KCNQ2 pot)
Cn1cnc([N+](=O)[O-])c1S(=O)(=O)c1ccc(Cl)cc1	none (no result: KCNQ2 pot) | Kir21 confirm 69.5% | HEK293 ctr 68.0%
S=C(NCCc1ccccc1)Nc1nccs1	none (no result: KCNQ2 pot)
CC1CCCCC1n1c(=S)[nH]c2ccccc2c1=O (stereo not given)	KCNQ2 pot 6.6 | Kir21 confirm inactive | HEK293 ctr 208% | CHO-K1 Tl ctr 0.6 | KCNQ1 sel pot 20 | KCNQ2 pot confirm 19 | Kir2-1 sel inactive | KCNQ2 W236L MoA inactive
COc1ccc(-c2nc(CN(C)C(C)c3ccon3)c(C)o2)c(C)c1C (stereo not given)	none (no result: KCNQ2 pot)
COC(=O)C1=NN(C(=O)c2cccc(Br)c2)C(O)(c2ccc(Cl)cc2)C1 (stereo not given)	KCNQ2 pot 16 | Kir21 confirm inactive | HEK293 ctr inactive | CHO-K1 Tl ctr 18 | KCNQ1 sel pot inactive | KCNQ2 pot confirm 65 | Kir2-1 sel inactive | KCNQ2 W236L MoA inactive
C/C(=N\NC(=O)c1cc2ccccc2cc1O)c1cccs1	KCNQ2 pot 7.7 | Kir21 confirm inactive | HEK293 ctr inactive | CHO-K1 Tl ctr 102 | KCNQ1 sel pot inactive | KCNQ2 pot confirm inactive | Kir2-1 sel inactive
CC(C)CNC(=O)COC(=O)CNC(=O)c1cc(Cl)cc([N+](=O)[O-])c1	none
C/C(=N\NC(N)=S)c1ccccc1	none (no result: KCNQ2 pot)
CCCc1nc2sc3c(c2c(=O)n1NC(=O)CCC(=O)OC)CCCC3	KCNQ2 pot 9.3 | Kir21 confirm inactive | HEK293 ctr inactive | CHO-K1 Tl ctr 6.2 | KCNQ1 sel pot 3.4 | KCNQ2 pot confirm 31 | Kir2-1 sel inactive | KCNQ2 W236L MoA inactive
O=C(Oc1ccc(=O)n(-c2ccccc2)n1)c1ccccc1	none (no result: KCNQ2 pot) | Kir21 confirm 61% | HEK293 ctr inactive
O=C(CN1C(=O)CSc2ncccc21)Nc1ccccc1F	none
CCOc1nc(C)cc(C)c1S(=O)(=O)c1cccc(Cl)c1	none (no result: KCNQ2 pot) | Kir21 confirm 61% | HEK293 ctr inactive
Cc1ccc(NC(=S)N2CCCCC2)cc1C	none (no result: KCNQ2 pot)
COc1ccc(-c2csc(NC(=O)/C(N=Nc3ccccc3)=C(\C)O)n2)cc1	none
CCOC(=O)C1(CCCc2ccccc2)CCN(C(=O)c2cc(C)nn2CC)CC1	none (no result: KCNQ2 pot)
CCCCC(CC(O)COCCC)c1n[nH]c(=S)n1-c1ccccc1 (stereo not given)	none
Oc1c(Br)cc(Br)cc1/C=N/NC(=S)N[C@H]1CC2C=CC1C2 (stereo not given in full)	none
O=S(=O)(c1ccc(Cl)cc1)N1CCSC1c1ccco1 (stereo not given)	none (no result: KCNQ2 pot) | Kir21 confirm 66% | HEK293 ctr inactive
CCC(=NCc1ccccc1)c1c(C(F)(F)F)[nH]n(-c2nc3ccccc3s2)c1=O	none (no result: KCNQ2 pot)
NC(=O)c1ccccc1NC(=S)NC(=O)c1ccc(Br)o1	none (no result: KCNQ2 pot)
O=C(NCc1ccco1)c1cc2nc(C3CC3)cc(C(F)(F)F)n2n1	none
CCc1ccc(-c2nc(CN3CCCC(C(=O)O)C3)c(C)o2)cc1 (stereo not given)	none (no result: KCNQ2 pot)
Cc1ccc(/C=C/C(=O)C2C(=O)c3ccccc3C2=O)cc1	KCNQ2 pot 7.3 | Kir21 confirm inactive | HEK293 ctr 146% | CHO-K1 Tl ctr inactive | KCNQ1 sel pot inactive | KCNQ2 pot confirm inactive | Kir2-1 sel inactive | KCNQ2 W236L MoA inactive
CCCCn1c(N)c(N(CC(C)C)C(=O)c2c(CC)noc2C)c(=O)[nH]c1=O	none (no result: KCNQ2 pot)
CSc1ccc(CNCC(O)c2ccccc2)cc1 (stereo not given)	none (no result: KCNQ2 pot) | Kir21 confirm 59% | HEK293 ctr inactive
O=C(NCCc1ccc(C(F)(F)F)cc1)C1CCC(=O)N(CCCc2ccccc2)C1 (stereo not given)	none
COc1ccc(CC(=O)Nc2ccccc2N2CCCC2)cc1	none | Kir21 confirm 62.0% | HEK293 ctr inactive
Cc1ccc(-c2noc(CN(C(=O)C(c3ccccc3)c3ccccc3)C(C)C)n2)cc1	none (no result: KCNQ2 pot)
CCCCc1ccc(NC(=O)CC(C)C)cc1	KCNQ2 pot 7.4 | Kir21 confirm inactive | HEK293 ctr 279.5% | CHO-K1 Tl ctr inactive | KCNQ1 sel pot inactive | KCNQ2 pot confirm 94.0 | Kir2-1 sel inactive | KCNQ2 W236L MoA inactive
O=C(CSc1ccccc1C(=O)O)c1ccc(Cl)cc1	none
Cc1ccccc1-n1c(SCC(=O)O)nc2sc3c(c2c1=O)CCCC3	none (no result: KCNQ2 pot)
Cc1ccc(/C=C/C(=O)OCC(=O)NC(C)C)o1	none (no result: KCNQ2 pot)
c1ccc(-c2csc3ncnc(N4CCc5ccccc5C4)c23)cc1	none (no result: KCNQ2 pot) | Kir21 confirm inactive | HEK293 ctr inactive
Cc1ccc(Cl)c(OCCCN(C)Cc2ccccc2)c1	none (no result: KCNQ2 pot)
